This is an account of results in PubChem BioAssay (NCI).

The panel holds about 83,000 compounds, 20% with a hit somewhere; the sample as a whole holds those more often.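 For each line, cells grew in 96-well plates with the test compound present at a single concentration for 48 hours.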 Unmarked numbers belong to inactive results. The source made the active and inactive calls. Rule for the calls: active = growth percent below 10; inactive = the rest.

Among the test systems are NCI-H23 lung; NCI-H226 lung; NCI-H322M lung; HOP-62 NSCLC; NCI-H460 lung; HOP-92 NSCLC; NCI-H522 lung; A549/ATCC NSCLC; 786-0 renal; COLO 205 colon.
What all share (assay): NCI-60 one-dose screen, 48 h (100 = growth as untreated, 0 = no growth, -100 = all killed)
Common to all, as to details: 10 µM unless noted

Consider `CCOC(=O)Nc1nccs1`, for which the growth in the test on NCI-H23 lung was 112%; with NCI-H226 lung, 99.6%; with NCI-H322M lung, 99.6%; in the test with HOP-62 NSCLC, 103%; in the test on NCI-H460 lung, 104%; in the test on HOP-92 NSCLC it was 92.3%. Moreover, the growth in the test on NCI-H522 lung is 104%; in the test with A549/ATCC NSCLC it was 98.3%; in the test on 786-0 renal it was 100%; in the test with COLO 205 colon, 104%.

With `CC(=O)OCC1OC(n2cnc3c(=S)nc(N)[nH]c32)C(OC(C)=O)C1OC(C)=O` (stereo not given), the growth in the test with NCI-H23 lung was 88.3%; with NCI-H226 lung, 68.2%; with NCI-H322M lung, 77.3%; in the test on HOP-62 NSCLC, 49.3%; in the test on NCI-H460 lung, 67.2%; in the test on HOP-92 NSCLC, 28.4%. Besides, the growth in the test on NCI-H522 lung is 83.5%; with A549/ATCC NSCLC, 105%; in the test on 786-0 renal, 66%; with COLO 205 colon it was 120%.

In the case of `Cc1cccc(C)c1NC(=S)/N=C\c1c(O)[nH]c(=O)[nH]c1=O`, the growth in the test with NCI-H23 lung is 104%; in the test with NCI-H226 lung it was 100%; in the test with NCI-H322M lung it was 98.5%; in the test with HOP-62 NSCLC, 87.7%; in the test with NCI-H460 lung, 105%; in the test on HOP-92 NSCLC it was 102%. Moreover, the growth with NCI-H522 lung was 86.4%; in the test on A549/ATCC NSCLC, 79.4%; in the test on 786-0 renal, 101%; with COLO 205 colon it was 103%.

As for `CC(C)OCC(CCl)OC(=O)Nc1ccccc1` (stereo not given), the growth with NCI-H23 lung was 93%; in the test with NCI-H226 lung, 100%; in the test on NCI-H322M lung it was 99.4%; in the test on HOP-62 NSCLC, 104%; with NCI-H460 lung, 105%; with HOP-92 NSCLC, 89.5%. In addition, the growth with NCI-H522 lung was 98.4%; with A549/ATCC NSCLC, 102%; in the test with 786-0 renal, 100%; with COLO 205 colon, 111%.

`CC(=O)C1C(=O)C(=O)N(c2cccc([N+](=O)[O-])c2)C1=O` (stereo not given): the growth with NCI-H23 lung is 99%; in the test on NCI-H226 lung, 92.3%; with NCI-H322M lung, 114%; in the test with HOP-62 NSCLC, 105%; with NCI-H460 lung it was 105%; in the test with HOP-92 NSCLC it was 95.6%. The growth was 104% with NCI-H522 lung, 109% in the test on A549/ATCC NSCLC, 96.8% with 786-0 renal and 111% in the test on COLO 205 colon.

Regarding `C=CC(C)C(C)(C)O` (stereo not given), the growth in the test with NCI-H23 lung was 108%; in the test with NCI-H226 lung it was 98.8%; in the test on NCI-H322M lung, 98.3%; in the test with HOP-62 NSCLC, 102%; in the test on NCI-H460 lung, 102%; in the test on HOP-92 NSCLC, 105%. Besides, the growth is 94.4% with NCI-H522 lung, 94.6% in the test on A549/ATCC NSCLC, 89.4% in the test with 786-0 renal and 110% with COLO 205 colon.

For the compound `COC(=O)C1(CC(C)=O)NC(=S)NC(=O)C1C#N` (stereo not given), the growth with NCI-H23 lung was 99.5%; in the test on NCI-H226 lung it was 108%; in the test with NCI-H322M lung, 108%; in the test on HOP-62 NSCLC it was 104%; in the test with NCI-H460 lung it was 134%; with HOP-92 NSCLC it was 102%. Moreover, the growth was 98.6% in the test on NCI-H522 lung, 106% with A549/ATCC NSCLC, 105% with 786-0 renal and 117% in the test with COLO 205 colon.

Take `COC(=O)c1ccccc1C(=O)c1c(C)cc(C)cc1C`: the growth in the test on NCI-H23 lung is 94.7%; in the test with NCI-H226 lung, 89.5%; in the test with NCI-H322M lung, 101%; with HOP-62 NSCLC, 95.1%; in the test with NCI-H460 lung, 105%; in the test with HOP-92 NSCLC, 107%. For the same compound, the growth was 87.5% in the test with NCI-H522 lung, 84.4% in the test with A549/ATCC NSCLC, 104% with 786-0 renal and 104% in the test with COLO 205 colon.

For `CCCCCCCCCCCCCCCCCCSC(=N)N`, the growth was 63.5% in the test with NCI-H23 lung; 84.1% in the test on NCI-H226 lung; 88% with NCI-H322M lung; 81.6% in the test on HOP-62 NSCLC; 52.7% in the test with NCI-H460 lung; 11.1% in the test on HOP-92 NSCLC. Besides, the growth is 90.1% with NCI-H522 lung, 80.6% with A549/ATCC NSCLC, 61.9% with 786-0 renal and 3.95% (active) with COLO 205 colon.

`N#C/C(=C\c1ccc2c(c1)OCO2)c1ccccc1`: the growth is 84% with NCI-H23 lung; 90.9% with NCI-H226 lung; 95.1% in the test with NCI-H322M lung; 67.3% with HOP-62 NSCLC; 68.3% in the test with NCI-H460 lung; 64.5% with HOP-92 NSCLC. The growth in the test with NCI-H522 lung was 52%; with A549/ATCC NSCLC, 71.9%; in the test with 786-0 renal it was 95.5%; in the test with COLO 205 colon, 66.5%.

As to `O=C(NCc1ccccc1)/C(=C/c1ccccc1)NC(=O)c1ccccc1`, the growth was 104% with NCI-H23 lung; 98% in the test on NCI-H226 lung; 104% in the test on NCI-H322M lung; 104% with HOP-62 NSCLC; 103% with NCI-H460 lung; 85.8% with HOP-92 NSCLC. The growth was 90% in the test on NCI-H522 lung, 85.4% with A549/ATCC NSCLC, 112% in the test with 786-0 renal and 110% in the test on COLO 205 colon.

Regarding `CC(C)c1ncc([N+](=O)[O-])n1C`, the growth in the test with NCI-H23 lung was 103%; in the test with NCI-H226 lung, 102%; in the test on NCI-H322M lung, 126%; in the test with HOP-62 NSCLC, 118%; with NCI-H460 lung, 106%; with HOP-92 NSCLC, 104%. Also, the growth was 96.4% with NCI-H522 lung, 96.9% with A549/ATCC NSCLC, 108% in the test with 786-0 renal and 108% in the test on COLO 205 colon.

On to `Cc1ccc[n+](CCC(N)=O)c1`, for which the growth is 95.3% with NCI-H23 lung; 99.6% in the test with NCI-H226 lung; 103% in the test with NCI-H322M lung; 87.2% in the test on HOP-62 NSCLC; 91.4% in the test on NCI-H460 lung; 91.5% in the test on HOP-92 NSCLC. In addition, the growth in the test on NCI-H522 lung was 90.2%; in the test with A549/ATCC NSCLC it was 93.7%; with 786-0 renal, 94.4%; with COLO 205 colon, 107%.

Turning to `O=Cc1c(O)c2ccccc2[nH]c1=O`, the growth in the test on NCI-H23 lung is 97.8%; in the test on NCI-H226 lung, 88.6%; in the test on NCI-H322M lung, 112%; with HOP-62 NSCLC, 102%; with NCI-H460 lung it was 103%; with HOP-92 NSCLC, 110%. The growth was 94.8% with NCI-H522 lung, 90.1% in the test on A549/ATCC NSCLC, 104% with 786-0 renal and 108% in the test on COLO 205 colon.

`CC1CN(CCO)CC(C)O1` (stereo not given): the growth was 106% in the test with NCI-H23 lung; 95.2% in the test on NCI-H226 lung; 102% in the test on NCI-H322M lung; 99.3% in the test on HOP-62 NSCLC; 110% with NCI-H460 lung; 103% in the test on HOP-92 NSCLC. For the same compound, the growth in the test with NCI-H522 lung is 108%; with A549/ATCC NSCLC, 100%; with 786-0 renal it was 104%; in the test on COLO 205 colon, 117%.
